About 83,000 compounds went through this panel and 20% of them were active in at least one assay; those are over-represented in the sample as a whole.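 Step 1: grow cells in 96-well plates. Step 2: add test compound at a single concentration. Step 3: incubate 48 h. Step 4: record percent growth.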 Active and inactive are the calls of the source. The calls were made as follows: active = growth percent below 10; inactive = the rest.
Key:
Experiment in all cases: NCI-60 one-dose screen, 48 h (100 = growth as untreated, 0 = no growth, -100 = all killed)
Settings in all cases: 10 µM unless noted
RPMI-8226 leukemia = system: RPMI-8226 leukemia
OVCAR-8 ovarian = system: OVCAR-8 ovarian
OVCAR-5 ovarian = system: OVCAR-5 ovarian
SK-OV-3 ovarian = system: SK-OV-3 ovarian
IGROV1 ovarian = system: IGROV1 ovarian
OVCAR-3 ovarian = system: OVCAR-3 ovarian
NCI/ADR-RES ovarian = system: NCI/ADR-RES ovarian
OVCAR-4 ovarian = system: OVCAR-4 ovarian
HS 578T breast = system: HS 578T breast

Measured: growth

CN(C)c1ccc(C2Nc3ccccc3-n3cccc32)cc1 (stereo unspecified)
inactive: RPMI-8226 leukemia 80.2% | OVCAR-8 ovarian 94.5% | OVCAR-5 ovarian 72% | SK-OV-3 ovarian 104% | IGROV1 ovarian 55% | OVCAR-3 ovarian 92.8% | NCI/ADR-RES ovarian 105%

C=CCSc1nnc(-c2ccc(C(C)(C)C)cc2)n1-c1cccc(C(F)(F)F)c1
inactive: RPMI-8226 leukemia 17.4% | OVCAR-8 ovarian 32.1% | OVCAR-5 ovarian 77.3% | OVCAR-4 ovarian 44.4% | IGROV1 ovarian 54.5% | OVCAR-3 ovarian 40.9% | HS 578T breast 45.5% | NCI/ADR-RES ovarian 22.9%

CCC(c1ccc(O)cc1)C(CC)c1ccc(O)c(F)c1 (stereo unspecified)
inactive: RPMI-8226 leukemia 63.7% | OVCAR-8 ovarian 98.4% | OVCAR-5 ovarian 93.5% | OVCAR-4 ovarian 75.3% | SK-OV-3 ovarian 99% | IGROV1 ovarian 83% | OVCAR-3 ovarian 85.3% | HS 578T breast 73.9% | NCI/ADR-RES ovarian 81.8%

O=C(COCc1c(-c2ccccc2)no[n+]1[O-])Nc1ccc(C(=O)/C=C/c2ccc3c(c2)OCO3)cc1
inactive: RPMI-8226 leukemia 74.2% | OVCAR-8 ovarian 87.5% | OVCAR-5 ovarian 99.4% | SK-OV-3 ovarian 112% | IGROV1 ovarian 95.2% | OVCAR-3 ovarian 113% | HS 578T breast 101% | NCI/ADR-RES ovarian 106%

NC(=S)N/N=C/c1cc(-c2cccc(N)c2)ccn1
inactive: RPMI-8226 leukemia 12.2% | OVCAR-8 ovarian 21.6% | OVCAR-5 ovarian 46.1% | SK-OV-3 ovarian 27.5% | IGROV1 ovarian 16% | OVCAR-3 ovarian 40.8% | HS 578T breast 38.1% | NCI/ADR-RES ovarian 21.2%

COc1ccc2[nH]c(=O)c(/C=C/C(=O)c3ccc(Nc4nccc(-c5ccc6ccccc6c5)n4)cc3)cc2c1
inactive: RPMI-8226 leukemia 105% | OVCAR-8 ovarian 100% | OVCAR-5 ovarian 104% | SK-OV-3 ovarian 105% | IGROV1 ovarian 98.9% | OVCAR-3 ovarian 105% | HS 578T breast 98.8% | NCI/ADR-RES ovarian 99.2%

CSc1nc(NCCO)c(C#N)c(-c2cccc(N)c2)n1
inactive: RPMI-8226 leukemia 99.7% | OVCAR-8 ovarian 98.8% | OVCAR-5 ovarian 96.2% | OVCAR-4 ovarian 96.4% | SK-OV-3 ovarian 93% | IGROV1 ovarian 92% | OVCAR-3 ovarian 113% | NCI/ADR-RES ovarian 99.8%

CN1CCN(c2ccc3nc(-c4ccc5nc(-c6ccc(OCCC(C)(C)C)cc6)[nH]c5c4)[nH]c3c2)CC1
inactive: OVCAR-4 ovarian 81.2% | IGROV1 ovarian 77.7% | HS 578T breast 52.1% | NCI/ADR-RES ovarian 88%
active: RPMI-8226 leukemia -50.1% | OVCAR-8 ovarian -48.9% | OVCAR-5 ovarian -2.35% | OVCAR-3 ovarian -83.6%

COc1ccc(-c2c3c(nc4n[nH]c(-c5ccc(Cl)cc5)c24)-c2ccccc2C(=O)C3=O)cc1
active: RPMI-8226 leukemia -11.4% | OVCAR-8 ovarian 3.87% | OVCAR-3 ovarian -17.2% | NCI/ADR-RES ovarian -3.63%
inactive: OVCAR-5 ovarian 51.5% | OVCAR-4 ovarian 23%

CCCCCC(=O)Oc1ccc(/C(=C(\C)c2ccccc2)c2ccc(OCCN(CC)CC)cc2)cc1
inactive: RPMI-8226 leukemia 46.5% | OVCAR-8 ovarian 81.9% | OVCAR-5 ovarian 87.6% | OVCAR-4 ovarian 84% | SK-OV-3 ovarian 75.2% | IGROV1 ovarian 75.9% | OVCAR-3 ovarian 86.6% | NCI/ADR-RES ovarian 74.2%

O=c1c2c3c(sc2n2c(CCl)nnc2n1Cc1ccccc1)CCCC3
inactive: NCI/ADR-RES ovarian 19%
active: RPMI-8226 leukemia -38.8% | OVCAR-8 ovarian 7.48% | OVCAR-5 ovarian -58.9% | OVCAR-4 ovarian -99.3% | IGROV1 ovarian -42.9% | OVCAR-3 ovarian -98.4% | HS 578T breast -36.1%

C[C@H](CCC(=O)O)[C@H]1CC[C@H]2[C@@H]3CC[C@@H]4/C(=C\c5ccco5)C(=O)/C(=C\c5ccco5)C[C@]4(C)[C@H]3CC[C@]12C
active: RPMI-8226 leukemia 3.68%
inactive: OVCAR-8 ovarian 70.6% | OVCAR-5 ovarian 113% | SK-OV-3 ovarian 121% | IGROV1 ovarian 93% | OVCAR-3 ovarian 24.6% | HS 578T breast 69.3% | NCI/ADR-RES ovarian 80%

Nc1nc(-c2ccc(F)cc2)cc(-c2cnn(-c3ccccc3)n2)n1
inactive: RPMI-8226 leukemia 105% | OVCAR-8 ovarian 100% | OVCAR-5 ovarian 110% | OVCAR-4 ovarian 111% | SK-OV-3 ovarian 102% | IGROV1 ovarian 83.8% | OVCAR-3 ovarian 105% | HS 578T breast 106% | NCI/ADR-RES ovarian 106%

Oc1cccc(Nc2nccc(-c3ccc4ccccc4c3)n2)c1
active: RPMI-8226 leukemia 9.15%
inactive: OVCAR-8 ovarian 29.4% | OVCAR-5 ovarian 58.4% | SK-OV-3 ovarian 27.2% | IGROV1 ovarian 41.7% | OVCAR-3 ovarian 14.7% | HS 578T breast 13% | NCI/ADR-RES ovarian 19.9%

COc1ccc(C2Nc3ccccc3-n3cccc32)cc1 (stereo unspecified)
inactive: RPMI-8226 leukemia 89.4% | OVCAR-8 ovarian 96.6% | OVCAR-5 ovarian 84.9% | OVCAR-4 ovarian 93.6% | SK-OV-3 ovarian 99.9% | IGROV1 ovarian 71.3% | OVCAR-3 ovarian 96.1% | HS 578T breast 93.2% | NCI/ADR-RES ovarian 89.9%

Cc1csc2ccc(Cl)cc12
inactive: RPMI-8226 leukemia 109% | OVCAR-5 ovarian 102% | OVCAR-4 ovarian 98.1% | SK-OV-3 ovarian 96.5% | IGROV1 ovarian 104% | OVCAR-3 ovarian 111% | HS 578T breast 104% | NCI/ADR-RES ovarian 103%

CCOC(=O)C12CCCC1=CC(=O)CC2 (stereo unspecified)
inactive: RPMI-8226 leukemia 98.5% | OVCAR-8 ovarian 96.5% | OVCAR-5 ovarian 96.3% | SK-OV-3 ovarian 102% | IGROV1 ovarian 103% | OVCAR-3 ovarian 116% | HS 578T breast 98.2% | NCI/ADR-RES ovarian 104%

O=C(CO[N+](=O)[O-])Nc1ccc(C(=O)/C=C/c2ccc3c(c2)OCO3)cc1
inactive: RPMI-8226 leukemia 46.8% | OVCAR-8 ovarian 75.8% | OVCAR-5 ovarian 96.5% | OVCAR-4 ovarian 96.1% | IGROV1 ovarian 48.3% | OVCAR-3 ovarian 80.6% | HS 578T breast 103% | NCI/ADR-RES ovarian 84.5%

Cn1c2c(Cl)c(Cl)ccc2c2ccn3c(=O)c4ccccc4nc3c21
inactive: RPMI-8226 leukemia 98.8% | OVCAR-8 ovarian 95.5% | OVCAR-5 ovarian 96.8% | SK-OV-3 ovarian 88.9% | IGROV1 ovarian 54.4% | OVCAR-3 ovarian 113% | HS 578T breast 103%

Cc1nc2nc(N)nc(N)c2nc1C
inactive: RPMI-8226 leukemia 100% | OVCAR-8 ovarian 96.2% | OVCAR-5 ovarian 93.6% | OVCAR-4 ovarian 96.4% | SK-OV-3 ovarian 103% | IGROV1 ovarian 108% | OVCAR-3 ovarian 98% | NCI/ADR-RES ovarian 102%

CS(=O)(=O)c1c(Nc2ccccc2)n[nH]c1N
inactive: RPMI-8226 leukemia 97.8% | OVCAR-8 ovarian 105% | OVCAR-5 ovarian 102% | SK-OV-3 ovarian 103% | IGROV1 ovarian 112% | OVCAR-3 ovarian 121% | HS 578T breast 118% | NCI/ADR-RES ovarian 104%

O=C(/C=C/c1cccc(Br)c1)c1ccccc1
inactive: RPMI-8226 leukemia 23.6% | OVCAR-8 ovarian 88.7% | OVCAR-5 ovarian 83.2% | OVCAR-4 ovarian 90.6% | IGROV1 ovarian 84.8% | OVCAR-3 ovarian 98.3% | HS 578T breast 101% | NCI/ADR-RES ovarian 103%

O=C(NC(Cc1ccccc1)C(=O)CCl)OCc1ccccc1 (stereo unspecified)
active: RPMI-8226 leukemia 9.51%
inactive: OVCAR-5 ovarian 92.3% | OVCAR-4 ovarian 62.7% | IGROV1 ovarian 87.7% | OVCAR-3 ovarian 76% | HS 578T breast 99.5% | NCI/ADR-RES ovarian 75.1%

CN1CCN(Cc2ccc(NC(=O)c3[nH]ncc3Nc3ncnc4sccc34)cc2)CC1
inactive: OVCAR-8 ovarian 12% | OVCAR-5 ovarian 21.2% | SK-OV-3 ovarian 31.4% | IGROV1 ovarian 23.6% | NCI/ADR-RES ovarian 16.4%
active: RPMI-8226 leukemia -4.38% | OVCAR-3 ovarian 3.42% | HS 578T breast -2.25%

COc1cccc2c1C(=O)c1c(O)c3c(c(O)c1C2=O)C[C@@](O)(/C(C)=N/NC(=O)c1ccc(Cl)cc1)C[C@@H]3OC1CC(N)C(O)C(C)O1 (stereo partly specified)
active: RPMI-8226 leukemia -28.7% | OVCAR-8 ovarian -49.9% | OVCAR-4 ovarian -9.91% | SK-OV-3 ovarian 5.07% | IGROV1 ovarian -21.8% | OVCAR-3 ovarian -28.5%
inactive: OVCAR-5 ovarian 13.9% | NCI/ADR-RES ovarian 47.8%

C=C1CCC2C3(C)COC(c4cccc(Cl)c4)OC3CCC2(C)C1/C=C/C1=CCOC1=O (stereo unspecified)
inactive: RPMI-8226 leukemia 51.8% | OVCAR-8 ovarian 71.5% | OVCAR-5 ovarian 84.3% | OVCAR-4 ovarian 53.7% | SK-OV-3 ovarian 78.1% | IGROV1 ovarian 88.9% | OVCAR-3 ovarian 76.9% | HS 578T breast 96.1% | NCI/ADR-RES ovarian 44%

O=C1/C(=C/c2ccc(Cl)c(Cl)c2)CN(C(=O)CCN2CCC(=NO)CC2)C/C1=C\c1ccc(Cl)c(Cl)c1
active: RPMI-8226 leukemia -37.2% | OVCAR-8 ovarian -95.5% | OVCAR-5 ovarian -71.3% | OVCAR-4 ovarian -96.6% | SK-OV-3 ovarian -55.7% | IGROV1 ovarian -63.3% | OVCAR-3 ovarian -97.8% | HS 578T breast -28.5% | NCI/ADR-RES ovarian -60.2%

CC(C)C1=C[C@@]23CC[C@@H]4[C@](C)(CCC[C@@]4(C)C(=O)OCC#CCN4CCCC4)[C@H]2C[C@@H]1[C@H]1C(=O)OC(=O)[C@H]13
inactive: RPMI-8226 leukemia 80.3% | OVCAR-8 ovarian 115% | OVCAR-5 ovarian 97.3% | OVCAR-4 ovarian 92% | IGROV1 ovarian 81.9% | OVCAR-3 ovarian 94.2% | HS 578T breast 99.2% | NCI/ADR-RES ovarian 99.3%

O=C1NC(=O)C(CC(=O)n2c(-c3ccccc3)nc3ccccc32)C(=O)N1
inactive: RPMI-8226 leukemia 101% | OVCAR-8 ovarian 101% | OVCAR-5 ovarian 103% | OVCAR-4 ovarian 103% | SK-OV-3 ovarian 98.3% | IGROV1 ovarian 93.3% | OVCAR-3 ovarian 106% | NCI/ADR-RES ovarian 103%

O=C(/C=C\c1ccc2ccccc2n1)c1cc(Cl)ccc1O
inactive: OVCAR-8 ovarian 63.6% | OVCAR-5 ovarian 81.3% | SK-OV-3 ovarian 111% | IGROV1 ovarian 86.1% | OVCAR-3 ovarian 43.5% | HS 578T breast 95.1% | NCI/ADR-RES ovarian 60.4%

CC(=O)OCC1OC(OC2=C(CC=C(Cl)Cl)C(=O)c3ccccc3C2=O)C(OC(C)=O)C(OC(C)=O)C1OC(C)=O (stereo unspecified)
active: RPMI-8226 leukemia 9.85%
inactive: OVCAR-8 ovarian 18% | OVCAR-5 ovarian 105% | SK-OV-3 ovarian 96% | IGROV1 ovarian 83.4% | OVCAR-3 ovarian 46.4% | HS 578T breast 96.9% | NCI/ADR-RES ovarian 93.1%

CC1(C)CC(=O)C(c2c(-c3ccccc3)[nH]c3[nH]c(=S)[nH]c(=O)c23)=C(O)C1
inactive: RPMI-8226 leukemia 101% | OVCAR-8 ovarian 100% | OVCAR-5 ovarian 98.4% | OVCAR-4 ovarian 114% | SK-OV-3 ovarian 114% | IGROV1 ovarian 132% | OVCAR-3 ovarian 124% | HS 578T breast 123% | NCI/ADR-RES ovarian 108%
